Compound activity (PubChem BioAssay)
Y pestis TopoI: inhibitors of Yersinia pestis topoisomerase I; AID 504884; 360,000 compounds, 0.064% hits; Y. pestis Topo-I cleavage product accumulation, plate reader; activity, % at 10 µM; in the data active = activity above about 50%, passing the limit was not always enough; inconclusive = no clear call, values can overlap the other calls
FadD28 FP inh: blocks FadD28 binding to the bisubstrate probe; fluorescence polarization; AID 588549; 360,000 compounds, 0.22% hits; inhibition, % at 12.5 µM; in the data active = inhibition above about 8.5%, passing the limit was not always enough; inconclusive = no clear call, values can overlap the other calls
TcdB GH inh: TcdB glycohydrolase inhibition; P18177; TcdB glycohydrolase enzymatic assay, plate reader; inhibition, % at 9.99 µM; 350,000 compounds, 0.24% hits; in the data active = inhibition above about 10%
Target sequence (P18177 whole entry, looked up): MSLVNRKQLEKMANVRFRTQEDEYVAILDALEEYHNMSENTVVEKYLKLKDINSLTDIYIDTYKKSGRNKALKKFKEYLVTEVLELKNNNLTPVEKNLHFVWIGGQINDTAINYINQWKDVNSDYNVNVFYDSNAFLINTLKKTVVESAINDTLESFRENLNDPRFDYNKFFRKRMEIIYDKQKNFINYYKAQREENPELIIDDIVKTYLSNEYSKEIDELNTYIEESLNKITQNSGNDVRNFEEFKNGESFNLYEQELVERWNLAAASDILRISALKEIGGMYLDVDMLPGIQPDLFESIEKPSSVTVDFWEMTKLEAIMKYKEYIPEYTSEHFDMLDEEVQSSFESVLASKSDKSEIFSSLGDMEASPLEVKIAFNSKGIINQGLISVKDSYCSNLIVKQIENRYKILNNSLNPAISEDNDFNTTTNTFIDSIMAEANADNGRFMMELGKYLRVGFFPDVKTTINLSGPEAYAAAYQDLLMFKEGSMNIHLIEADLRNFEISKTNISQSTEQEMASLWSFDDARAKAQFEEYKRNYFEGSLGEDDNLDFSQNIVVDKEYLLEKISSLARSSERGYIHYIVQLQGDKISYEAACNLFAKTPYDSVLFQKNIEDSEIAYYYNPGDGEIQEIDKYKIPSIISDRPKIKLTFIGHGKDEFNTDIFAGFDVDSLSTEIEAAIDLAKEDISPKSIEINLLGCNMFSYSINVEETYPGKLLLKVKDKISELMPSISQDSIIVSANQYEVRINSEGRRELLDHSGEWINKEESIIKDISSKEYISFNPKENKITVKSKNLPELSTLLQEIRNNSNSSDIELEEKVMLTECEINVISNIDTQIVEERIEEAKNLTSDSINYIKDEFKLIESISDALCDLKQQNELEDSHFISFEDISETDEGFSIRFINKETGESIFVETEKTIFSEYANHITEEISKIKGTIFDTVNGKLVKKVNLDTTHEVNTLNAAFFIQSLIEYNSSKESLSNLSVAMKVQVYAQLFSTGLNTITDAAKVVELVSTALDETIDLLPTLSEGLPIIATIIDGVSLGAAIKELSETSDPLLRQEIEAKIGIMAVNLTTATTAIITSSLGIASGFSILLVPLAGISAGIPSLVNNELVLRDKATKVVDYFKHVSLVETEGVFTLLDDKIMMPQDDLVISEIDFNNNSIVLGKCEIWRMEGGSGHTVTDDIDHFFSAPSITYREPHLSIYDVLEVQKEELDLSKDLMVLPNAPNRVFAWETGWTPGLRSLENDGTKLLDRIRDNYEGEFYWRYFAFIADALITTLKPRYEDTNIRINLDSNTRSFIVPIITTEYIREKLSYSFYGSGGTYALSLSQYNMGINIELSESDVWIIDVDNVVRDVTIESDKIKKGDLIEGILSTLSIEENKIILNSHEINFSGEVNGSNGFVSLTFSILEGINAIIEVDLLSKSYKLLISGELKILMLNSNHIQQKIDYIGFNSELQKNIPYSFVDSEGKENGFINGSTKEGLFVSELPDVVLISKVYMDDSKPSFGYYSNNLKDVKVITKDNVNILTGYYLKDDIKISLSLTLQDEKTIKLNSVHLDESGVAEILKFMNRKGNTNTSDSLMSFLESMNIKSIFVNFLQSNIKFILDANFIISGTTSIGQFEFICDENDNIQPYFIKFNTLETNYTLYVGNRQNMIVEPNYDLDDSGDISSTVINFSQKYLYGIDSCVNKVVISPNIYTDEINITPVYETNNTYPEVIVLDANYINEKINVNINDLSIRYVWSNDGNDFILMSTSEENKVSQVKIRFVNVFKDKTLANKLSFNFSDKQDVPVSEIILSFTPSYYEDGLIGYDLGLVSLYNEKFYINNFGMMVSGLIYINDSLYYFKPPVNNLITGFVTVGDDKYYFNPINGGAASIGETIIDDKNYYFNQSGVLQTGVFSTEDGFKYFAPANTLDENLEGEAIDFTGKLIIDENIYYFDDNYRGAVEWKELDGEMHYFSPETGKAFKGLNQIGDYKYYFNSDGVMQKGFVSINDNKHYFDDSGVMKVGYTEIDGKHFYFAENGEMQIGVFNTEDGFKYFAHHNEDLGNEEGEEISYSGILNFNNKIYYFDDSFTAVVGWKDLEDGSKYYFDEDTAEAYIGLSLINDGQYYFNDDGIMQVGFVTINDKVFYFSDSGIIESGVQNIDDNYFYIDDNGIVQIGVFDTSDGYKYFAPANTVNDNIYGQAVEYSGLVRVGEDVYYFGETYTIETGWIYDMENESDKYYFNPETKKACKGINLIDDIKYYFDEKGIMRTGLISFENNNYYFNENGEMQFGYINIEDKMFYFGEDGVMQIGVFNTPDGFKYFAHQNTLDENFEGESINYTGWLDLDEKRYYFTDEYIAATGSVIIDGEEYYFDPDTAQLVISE
Mtb BioA inh: BioA (M. tuberculosis) enzyme inhibition; inhibition, % at 9.99 µM; purified M. tuberculosis BioA enzyme, plate reader; 360,000 compounds, 0.096% hits; AID 602481; in the data active = inhibition above about 40%; inconclusive = no clear call, values can overlap the other calls
PfHsp40 rescue: rescue of PfHsp40-mediated yeast toxicity. S. cerevisiae expressing PfHsp40, growth rescue, ATP luminescence. growth rescue, % at 12.5 µM. 340,000 compounds, 0.68% hits. AID 504582; in the data active = growth rescue above about 28%, passing the limit was not always enough; inconclusive = no clear call, values can overlap the other calls;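 also: yeast W303a lacking pdr1 and pdr3 grown in galactose medium; growth measured after three days at 30 °C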
PrP 5UTR inh: suppresses PrP 5' UTR mRNA reporter expression | 340,000 compounds, 0.35% hits | cell-based PrP 5' UTR mRNA reporter, plate reader | inhibition, % (test concentration not listed); in the data active = inhibition above about 52%
PrP 5UTR single: prion 5' UTR mRNA inhibition, cherry-pick retest. 1,100 compounds, 48% hits. shares compounds with PrP 5UTR inh. cell-based prion protein 5' UTR reporter, plate reader. AID 504592. inhibition, % at 2.5 µM; in the data active = inhibition above about 54%; inconclusive = no clear call, values can overlap the other calls
Numbers stand for hits. The list is not random: actives were taken first. Their share in the collection is about 1.2%.

What do the screens show for `C[C@@H]1CN([C@H](C)CO)C(=O)c2cc(C#CCc3ccccc3)cnc2O[C@H]1CN(C)Cc1cccnc1`?
TcdB GH inh: inactive; Mtb BioA inh: inactive

Results for CC1(C(=O)O)CC12c1ccccc1-c1ccccc12 (stereo not given) ?
Y pestis TopoI: inactive; FadD28 FP inh: inactive; TcdB GH inh: inactive; PfHsp40 rescue: inactive; PrP 5UTR inh: 62; PrP 5UTR single: inactive

What do the screens show for `CCCCCCCCCCCCN1[C@@H](CC(C)=O)c2cc(C(F)(F)F)ccc2S1(=O)=O`?
Y pestis TopoI: inactive; FadD28 FP inh: inactive; Mtb BioA inh: inactive; PfHsp40 rescue: inactive; PrP 5UTR inh: inactive

What do the screens show for `Cc1ccc2oc(/N=C(\N)NC(=O)C(C)(C)C)nc2c1`?
Y pestis TopoI: inactive; FadD28 FP inh: inactive; TcdB GH inh: inactive; Mtb BioA inh: inactive; PfHsp40 rescue: inactive; PrP 5UTR inh: 90; PrP 5UTR single: 85

Results for O=C(c1cc(S(=O)(=O)NCc2ccco2)ccc1Br)N1CCOCC1 ?
Y pestis TopoI: inactive; FadD28 FP inh: inactive; TcdB GH inh: inactive; Mtb BioA inh: inactive; PfHsp40 rescue: inactive; PrP 5UTR inh: 79; PrP 5UTR single: inactive

How did Fc1ccc(Oc2ccc3nnc(C(F)(F)F)n3n2)cc1 do in these assays?
Y pestis TopoI: inactive; FadD28 FP inh: inactive; TcdB GH inh: inactive; Mtb BioA inh: inactive; PfHsp40 rescue: inactive; PrP 5UTR inh: inactive

How did CN(C)S(=O)(=O)c1ccc(C(=O)NCC2CC2(Cl)Cl)cc1 (stereo not given) do in these assays?
Y pestis TopoI: inactive; FadD28 FP inh: inactive; TcdB GH inh: inactive; PfHsp40 rescue: inactive; PrP 5UTR inh: 63.4; PrP 5UTR single: inactive

Results for CCC(=O)N1C[C@H](C)[C@H](OC)CN(C)C(=O)c2cc(NC(=O)C3CCOCC3)ccc2OC[C@H]1C ?
TcdB GH inh: inactive; Mtb BioA inh: inactive

What do the screens show for `COc1cc(SC)ccc1C(=O)Nc1ncc(C)s1`?
Y pestis TopoI: inactive; FadD28 FP inh: inactive; TcdB GH inh: inactive; PfHsp40 rescue: inactive; PrP 5UTR inh: 74; PrP 5UTR single: 69

Results for C[C@@H]1CCCCO[C@@H](CN(C)Cc2ccncc2)[C@H](C)CN([C@@H](C)CO)C(=O)c2cc(NC(=O)Nc3ccc(F)cc3)ccc2O1 ?
Mtb BioA inh: inactive

How did COc1c(C=O)c2c(c(OC)c1OC)-c1ccc(OC)c(=O)cc1C(NC(C)=O)CC2 (stereo not given) do in these assays?
Y pestis TopoI: inactive; FadD28 FP inh: inactive; TcdB GH inh: inactive; PfHsp40 rescue: inactive; PrP 5UTR inh: 58; PrP 5UTR single: 86

How did Cc1ccc(CN(C)C(=O)c2cc(COc3cccc(C(F)(F)F)c3)on2)o1 do in these assays?
Y pestis TopoI: inconclusive; FadD28 FP inh: inactive; TcdB GH inh: inactive; Mtb BioA inh: inactive; PfHsp40 rescue: inactive; PrP 5UTR inh: inactive

Results for COc1ccc(-c2cc(=O)oc3c(O)c(O)ccc23)cc1 ?
Y pestis TopoI: inactive; FadD28 FP inh: inactive; TcdB GH inh: inactive; Mtb BioA inh: inactive; PfHsp40 rescue: inactive; PrP 5UTR inh: inactive

What do the screens show for `Cc1ccc(S(=O)(=O)Nc2ccc3c(c2)C(=O)N([C@H](C)CO)C[C@@H](C)[C@H](CN(C)S(=O)(=O)c2cccs2)O3)cc1`?
TcdB GH inh: inactive; Mtb BioA inh: inactive

Results for CC(C)c1ccc(/C=N/Nc2ccc(C(=O)O)cc2)cc1 ?
Y pestis TopoI: inactive; FadD28 FP inh: inactive; TcdB GH inh: inactive; PfHsp40 rescue: inactive; PrP 5UTR inh: 63.4; PrP 5UTR single: inactive

Results for Cc1ccccc1N=Nc1c(N)n[nH]c1N ?
Y pestis TopoI: inactive; FadD28 FP inh: inactive; TcdB GH inh: inactive; Mtb BioA inh: inactive; PfHsp40 rescue: inactive; PrP 5UTR inh: 54.7; PrP 5UTR single: inactive

How did COC(=O)c1ccccc1NC(=O)Cn1c(-c2nonc2N)nc2ccccc21 do in these assays?
Y pestis TopoI: inactive; FadD28 FP inh: inactive; TcdB GH inh: inactive; Mtb BioA inh: inactive; PfHsp40 rescue: inactive; PrP 5UTR inh: 70; PrP 5UTR single: 91

Results for N[C@H]1CC[C@H](CCn2cc(C3CC3)nn2)O[C@@H]1CO ?
TcdB GH inh: inactive

How did Cc1cc(C)cc(Nc2nc3ccc(C)cc3n3cnnc23)c1 do in these assays?
Y pestis TopoI: inactive; FadD28 FP inh: inactive; TcdB GH inh: inactive; Mtb BioA inh: inactive; PfHsp40 rescue: inactive; PrP 5UTR inh: inactive

Results for CCC(C)(C)c1ccc(Oc2ccc(N)cc2)cc1 ?
Y pestis TopoI: inactive; FadD28 FP inh: inactive; TcdB GH inh: inactive; Mtb BioA inh: inactive; PfHsp40 rescue: inactive; PrP 5UTR inh: 87; PrP 5UTR single: 88

How did COc1cccc(-c2ccc3c(c2)[C@@H]2[C@@H](CCN2C(=O)CN2CCOCC2)[C@@H](CO)N3)c1 do in these assays?
TcdB GH inh: inactive

What do the screens show for `COc1ccc(OC)c2[nH]c(=O)c(CCNC(=O)COc3ccccc3)cc12`?
Y pestis TopoI: inactive; FadD28 FP inh: inactive; PfHsp40 rescue: inactive; PrP 5UTR inh: 56.7; PrP 5UTR single: inactive

How did C[C@H](CO)N1C[C@H](C)[C@@H](CN(C)C(=O)CN(C)C)Oc2cc(-c3cccnc3)ccc2S1(=O)=O do in these assays?
TcdB GH inh: inactive; Mtb BioA inh: inactive

Results for CN=c1scc(-c2ccc([N+](=O)[O-])cc2)n1/N=C/c1ccco1 ?
Y pestis TopoI: inactive; FadD28 FP inh: inactive; TcdB GH inh: inactive; Mtb BioA inh: inactive; PfHsp40 rescue: inactive; PrP 5UTR inh: inactive

How did COC(=O)C1=C(C(=O)OC)SC2(S1)C(C(=O)OC)=C(C(=O)OC)Sc1c2ssc1=O do in these assays?
Y pestis TopoI: inactive; FadD28 FP inh: inactive; TcdB GH inh: inactive; PfHsp40 rescue: inactive; PrP 5UTR inh: 75; PrP 5UTR single: 72

Results for COc1cc2c(c(OC)c1OC)-c1ccc(SC)c(=O)cc1C(NC(=O)c1ccccc1)CC2 (stereo not given) ?
Y pestis TopoI: inactive; FadD28 FP inh: inactive; TcdB GH inh: inactive; PfHsp40 rescue: inactive; PrP 5UTR inh: 56; PrP 5UTR single: 83

How did Cc1nn(-c2ccccc2Cl)c(Cl)c1/C=N/Nc1cccc(C(=O)O)c1 do in these assays?
Y pestis TopoI: inactive; FadD28 FP inh: 15.9; PfHsp40 rescue: inactive; PrP 5UTR inh: 77.3; PrP 5UTR single: 63.8

What do the screens show for `Cc1cc(NS(=O)(=O)c2ccc(C(C)C)cc2)no1`?
Y pestis TopoI: inactive; FadD28 FP inh: inactive; TcdB GH inh: inactive; Mtb BioA inh: inactive; PfHsp40 rescue: inactive; PrP 5UTR inh: inactive

Results for COc1ccc(N2C(=O)C(Cl)=C(Nc3ccccc3OC)C2=O)cc1 ?
Y pestis TopoI: inactive; FadD28 FP inh: inactive; Mtb BioA inh: inactive; PfHsp40 rescue: inactive; PrP 5UTR inh: inactive

How did CCN=C1NN=C(c2cc(C)n(Cc3ccco3)c2C)CS1 do in these assays?
Y pestis TopoI: inactive; FadD28 FP inh: inactive; TcdB GH inh: inactive; PfHsp40 rescue: inactive; PrP 5UTR inh: 83; PrP 5UTR single: 72

Results for COC(=O)N/N=C/c1cccs1 ?
Y pestis TopoI: inactive; FadD28 FP inh: inactive; TcdB GH inh: inactive; PfHsp40 rescue: inactive; PrP 5UTR inh: inactive
